From PubChem BioAssay
Calls of active or inactive are those of the source. Unless noted, how the calls were made is not given here.

Key:
[1] = A549 cell viability effects, profiling panel, calcein-AM fluorescence, 48 h, basal (AID 1162); conditions: higher = more signal; further: test concentration not given here
[2] = adipocyte viability effects, profiling panel, cell-based, 3T3-L1 adipocytes, calcein-AM fluorescence, 48 h, basal (AID 1163); conditions: 3T3-L1 adipocytes viability, higher = more signal; further: test concentration not given here
[3] = HepG2 cell viability effects, profiling panel, calcein-AM fluorescence, 48 h, basal (AID 1164); conditions: higher = more signal; further: test concentration not given here
[4] = MM1S cell viability effects, profiling panel, calcein-AM fluorescence, 48 h, basal (AID 1165); conditions: higher = more signal;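 further: viability of MM1S multiple myeloma cells under basal unstimulated conditions; test concentration not given here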
[5] = basal RPMI8226 viability, no added stimulus, profiling panel, cell-based, calcein-AM fluorescence, 48 h, PK04 Diversity Set (AID 1166); conditions: RPMI8226 myeloma viability, higher = more signal;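 further: cells grown under basal conditions without added stimulus; test concentration not given here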
[6] = basal HepG2 mitochondrial membrane potential changes, profiling panel, cell-based, JC-1 fluorescence, 24 h, 100 nL compound (AID 1167); conditions: higher = more signal; further: test concentration not given here
[7] = basal 3T3-L1 adipocyte mitochondrial potential changes, profiling panel, cell-based, JC-1 fluorescence, 3T3-L1 adipocytes, 24 h, 100 nL compound (AID 1168); conditions: JC-1 mitochondrial fluorescence, higher = more signal, called active from +8 up or from −8 down; further: test concentration not given here
[8] = basal RPMI8226 mitochondrial membrane potential changes, profiling panel, cell-based, JC-1 fluorescence, 24 h, 100 nL compound (AID 1169); conditions: RPMI8226 myeloma, JC-1 mitochondrial potential fluorescence, higher = more signal; further: test concentration not given here
[9] = basal MM1S mitochondrial membrane potential changes, profiling panel, cell-based, JC-1 fluorescence, 24 h, 100 nL compound (AID 1170); conditions: higher = more signal; further: test concentration not given here
[10] = A549 lung cancer cell viability effects, profiling panel, resazurin fluorescence, 24 h, PK04 Diversity Set (AID 1171); conditions: higher = more signal, called active from +8 up or from −8 down; further: test concentration not given here
[11] = HepG2 liver cancer cell viability effects, profiling panel, resazurin fluorescence, 24 h, PK04 Diversity Set (AID 1172); conditions: higher = more signal; further: test concentration not given here
[12] = basal S. cerevisiae growth modulation, no modifier, primary screen, OD600, strain BY4716, 24 h, basal condition (AID 1173); conditions: OD600, 24 h, higher = more signal, called active from +8 up or from −8 down
[13] = MM1S myeloma cell viability, profiling panel, resazurin fluorescence, basal, 24 h, PK04 Diversity Set (AID 1174); conditions: higher = more signal, called active from +8 up or from −8 down;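 further: MM1S multiple myeloma cell line; test concentration not given here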
[14] = biological target: Dihydroorotate dehydrogenase (quinone), mitochondrial (Plasmodium falciparum (isolate 3D7)) (UniProt Q08210); test: PfDHODH enzyme inhibitors, primary screen, biochemical, C-terminal His tag, absorbance 600 nm (AID 1175); conditions: DCIP absorbance 600 nm, higher = more signal, called active from +8 up or from −8 down;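 further: recombinant parasite enzyme with a five histidine tag at its C terminus; test concentration not given here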
Chain of Dihydroorotate dehydrogenase (quinone), mitochondrial (Plasmodium falciparum (isolate 3D7)) (Q08210 whole entry, looked up): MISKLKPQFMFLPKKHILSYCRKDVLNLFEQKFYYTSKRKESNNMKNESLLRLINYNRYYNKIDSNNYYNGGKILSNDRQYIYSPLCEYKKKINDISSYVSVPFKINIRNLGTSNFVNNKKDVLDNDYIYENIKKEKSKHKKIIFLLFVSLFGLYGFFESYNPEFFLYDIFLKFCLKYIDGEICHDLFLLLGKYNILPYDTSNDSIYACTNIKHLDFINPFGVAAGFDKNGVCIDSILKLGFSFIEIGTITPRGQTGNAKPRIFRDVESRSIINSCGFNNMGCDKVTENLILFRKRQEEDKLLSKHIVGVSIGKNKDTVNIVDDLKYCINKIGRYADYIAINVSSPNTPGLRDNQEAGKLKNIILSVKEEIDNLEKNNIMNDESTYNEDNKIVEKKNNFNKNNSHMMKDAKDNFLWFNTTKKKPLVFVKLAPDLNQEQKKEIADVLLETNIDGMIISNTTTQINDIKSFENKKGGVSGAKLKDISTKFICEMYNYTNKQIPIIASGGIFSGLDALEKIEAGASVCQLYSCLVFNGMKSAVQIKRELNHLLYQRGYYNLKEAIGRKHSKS

[15] = P. aeruginosa biofilm formation inhibitors, primary screen, strain PAO1, LB-PBS medium, absorbance 600 nm (AID 1176); further: test concentration not given here; conditions: P. aeruginosa PAO1 growth/biofilm, A600, 12 h; higher = more signal
[16] = S. cerevisiae RM11-1a growth modifiers, primary screen, strain RM11-1a, OD600, basal, 24 h (AID 1177); conditions: OD600, 24 h, higher = more signal, called active from +8 up or from −8 down;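 further: cultures grown under basal conditions with no added stressor; test concentration not given here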
[17] = E. coli acrAB mutant growth effects, primary screen, E. coli filamentation inducers, strain DRC39, OD650, 24 h (AID 1178); conditions: higher = more signal, called active from +8 up or from −8 down;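 further: growth measured as culture turbidity by optical density at 650 nm; test concentration not given here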
[18] = E. coli acrAB mutant growth effects, primary screen, E. coli filamentation inducers, strain DRC39, OD650, 48 h (AID 1179);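 further: screen aims at cell division blockers that make cells filament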; conditions: E. coli DRC39 delta-acrAB growth, higher = more signal, called active from +8 up or from −8 down
[19] = RPMI8226 myeloma cell viability, profiling panel, resazurin fluorescence, basal, 24 h, PK04 Diversity Set (AID 1180); conditions: higher = more signal;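 further: RPMI8826 multiple myeloma cell line at 5000 cells per well; test concentration not given here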
[20] = biological target: E3 ubiquitin-protein ligase XIAP (Homo sapiens) (UniProt P98170); test: XIAP binders, primary screen, biophysical, small-molecule microarray, fluorescence 635 nm (AID 1181); conditions: small-molecule microarray binding, higher = more signal;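 further: score merges 667 nm emission and signal to noise over triplicate slides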
Chain of E3 ubiquitin-protein ligase XIAP (Homo sapiens) (P98170 whole entry, looked up): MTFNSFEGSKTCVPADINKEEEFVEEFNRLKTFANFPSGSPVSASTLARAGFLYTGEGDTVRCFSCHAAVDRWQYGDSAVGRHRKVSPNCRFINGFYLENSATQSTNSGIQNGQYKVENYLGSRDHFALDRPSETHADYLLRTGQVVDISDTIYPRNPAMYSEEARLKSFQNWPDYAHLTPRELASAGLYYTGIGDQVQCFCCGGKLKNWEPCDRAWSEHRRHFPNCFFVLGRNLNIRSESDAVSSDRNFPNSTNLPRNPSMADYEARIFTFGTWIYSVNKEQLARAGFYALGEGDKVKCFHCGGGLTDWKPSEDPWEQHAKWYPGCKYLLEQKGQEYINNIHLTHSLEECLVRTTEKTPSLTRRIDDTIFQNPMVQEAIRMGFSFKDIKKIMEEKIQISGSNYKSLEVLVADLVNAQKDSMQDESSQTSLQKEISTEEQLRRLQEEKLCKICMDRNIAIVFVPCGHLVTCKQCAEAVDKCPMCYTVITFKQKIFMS

Structure (SMILES) | z-score [1] | z-score [2] | z-score [3] | z-score [4] | z-score [5] | z-score [6] | z-score [7] | z-score [8] | z-score [9] | z-score [10] | z-score [11] | z-score [12] | z-score [13] | composite z-score [14] | z-score [15] | z-score [16] | z-score [17] | z-score [18] | z-score [19] | composite z-score [20]
CCOC(=O)C[C@H]1[C@H](OC(=O)Cc2ccc3c(c2)OCO3)[C@@H](NC(=O)c2ccc(-c3ccccc3)cc2)c2cc(OCCCO)ccc2N1C(=O)c1ccc2ccccc2n1 | 1.8 | 2.75 | 1.65 | 0.218 | -0.472 | 2.72 | 0.61 (inactive) | -0.233 | -0.903 | 0.562 (inactive) | 0.138 | -2.85 (inactive) | 0.878 (inactive) | -2.91 (inactive) | -0.906 (inactive) | -1.63 (inactive) | 1.26 (inactive) | 0.455 (inactive) | 0.356 | -0.102
C#CCN(Cc1ccccc1Br)C(/C=C/c1ccccc1)CO (stereo not given) | -3.65 | -0.011 | -3.95 | -3.26 | -4.12 | -2.83 | 0.165 (inactive) | -1.2 | -1.21 | -0.411 (inactive) | -0.54 | -6.66 (inactive) | 0.862 (inactive) | 0.34 (inactive) | -0.365 (inactive) | -1.26 (inactive) | 1.1 (inactive) | -0.494 (inactive) | -0.166 | 0.147
COC(=O)c1c(CC[C@@H](CO)NC(=O)N2CCC[C@H]2Cn2cc(-c3ccccn3)nn2)oc(C(C)=O)c1C(=O)OC | -0.204 | 1 | -1.02 | 0.208 | 1.18 | -0.443 | -0.922 (inactive) | 0.859 | -0.475 | 0.133 (inactive) | 0.422 | -0.835 (inactive) | 0.608 (inactive) | -0.492 (inactive) | -0.252 (inactive) | -1.19 (inactive) | 1.28 (inactive) | 0.835 (inactive) | 0.426 | -0.0351
COCCOC(=O)N1C(=O)[C@@]2(c3cc(C#CCCO)ccc31)[C@H](C(=O)N1CCN(c3ncccn3)CC1)[C@H]1C(=O)O[C@H](c3ccccc3)[C@H](c3ccccc3)N1[C@@H]2c1ccccc1OCCO | 0.703 | 0.701 | -0.51 | 0.135 | -0.192 | 0.107 | 0.675 (inactive) | -0.324 | -1.15 | 1.79 (inactive) | 0.906 | 0.674 (inactive) | 0.399 (inactive) | -0.237 (inactive) | -0.116 (inactive) | 1.36 (inactive) | 0.111 (inactive) | -0.776 (inactive) | 0.485 | -0.0312
COc1ccc(C(=O)O[C@H]2CC[C@]3(C)C4=C(CCC3C2(C)C)[C@]2(C)CC[C@H]([C@H](C)CCCC(C)C)[C@@]2(C)CC4)cc1 (stereo not given in full) | 0.373 | 0.586 | 0.729 | 0.41 | 0.784 | 2.19 | 0.375 (inactive) | -0.0976 | -1.47 | 0.936 (inactive) | 1.09 | 1.77 (inactive) | 0.873 (inactive) | -1.74 (inactive) | 0.814 (inactive) | -1.09 (inactive) | 1.25 (inactive) | 1.11 (inactive) | 1.37 | -0.142
CCCCC=C[C@@H](NC(=O)Oc1cccc(C(F)(F)F)c1)c1ccccc1 | -1.12 | 0.26 | -0.568 | -1.8 | -3.36 | -1.63 | -0.585 (inactive) | -0.799 | -1.1 | -0.665 (inactive) | -1.68 | 1.74 (inactive) | -2.06 (inactive) | -3.25 (inactive) | 2.62 (inactive) | 1.37 (inactive) | -0.844 (inactive) | -0.665 (inactive) | -2.1 | 0.0748
O=C1C2C=CC(C(O)c3c(F)cccc3Cl)N(Nc3ccccc3)C2C(=O)N1c1ccccc1 (stereo not given) | 1.14 | -1.4 | 0.309 | -0.474 | 0.474 | -1.41 | 0.455 (inactive) | -0.235 | -0.488 | -0.0768 (inactive) | 0.947 | -1.48 (inactive) | -0.478 (inactive) | 0.693 (inactive) | -0.131 (inactive) | -0.679 (inactive) | 0.302 (inactive) | 1.28 (inactive) | 0.284 | 0.0975
C=CCOC(=O)[C@@H]1[C@H]2C(=O)O[C@H](c3ccccc3)[C@H](c3ccccc3)N2[C@H](c2ccc(OCCOC(=O)[C@@H]3C[C@@H]4C(=O)N5CCC[C@H]5C(=O)N4[C@@H]3c3ccc(O)cc3)cc2)[C@@]12C(=O)Nc1ccc(I)cc12 | 1.87 | 1.24 | 0.502 | -0.573 | 0.278 | -1.6 | 0.231 (inactive) | -0.752 | -1.25 | -0.248 (inactive) | 0.339 | 0.155 (inactive) | -0.446 (inactive) | -0.326 (inactive) | 2.65 (inactive) | -0.468 (inactive) | 0.65 (inactive) | 1.72 (inactive) | 1.28 | -0.059
O=C1NC(=O)C2C1C=CC(C(O)C(c1ccccc1)c1ccccc1)N2Nc1ccc(Cl)cc1Cl (stereo not given) | -2.92 | 0.205 | -2.7 | -3.71 | -4.14 | -3.99 | -0.283 (inactive) | -0.925 | -0.133 | -1.18 (inactive) | -2.23 | -2.63 (inactive) | -1.05 (inactive) | 0.125 (inactive) | 0.599 (inactive) | 1.17 (inactive) | -0.659 (inactive) | -0.712 (inactive) | -1.62 | 0.236
